Screen size: about 290,000 compounds; about 890 (0.31%) were called active. Rule as the data show it: active = inhibition mostly above about 52% (no sharp cut-off); inactive = mostly below about 76%. Only a selection was taken, and actives are over-represented in it overall.
Assay: cell-free HIV fusion peptide-binding blockers – biochemical, uHTS, fluorescence dequenching, primary screen (AID 1986)
Details: 30 min, stronger effect = higher value
[1] = measured here: repeat confirmation average inhibition, at 18.6 µM

CN1CCN(c2ccc(Cl)cc2N)CC1
inhibition (at 20 µM): 0.1% (inactive)

O=c1c(C=Nc2cccnc2Cl)c(O)n(CCCCl)c(=O)n1C1CCCCC1
inhibition (at 20 µM): 71% (active)

Cc1cccc(-n2c(O)c(/C=C/C=Nc3ccccc3)c(=O)[nH]c2=O)c1
inhibition (at 20 µM): 147% (inactive)

CC(=O)NNC(=O)CN1C(=O)CN=C(c2ccccc2)c2cc(Br)ccc21
inhibition (at 20 µM): 2.1% (inactive)

Cc1cc(N2CCCCC2)ccc1C=C1C(=O)N(C)C(=S)N(C)C1=O
inhibition (at 20 µM): 17.8% (inactive)

Cc1cccc(N2C(=O)/C(=C/c3ccc(N4CCN(C)CC4)o3)C(=O)NC2=S)c1C
inhibition (at 20 µM): 13.2% (inactive)

Clc1cccc(N2CCNCC2)n1
inhibition (at 20 µM): 0.9% (inactive)

Cc1ccc(OCCn2cccc2/C=C2/C(=O)NC(=O)N(Cc3ccco3)C2=O)cc1
inhibition (at 20 µM): 23.5% (inactive)

CC(=NCC1CCCO1)c1c(O)n(C)c(=O)n(C)c1=O (stereo not drawn)
inhibition (at 20 µM): -2.1% (inactive)

CCC(=O)N1CC(=O)Nc2ccc(Cl)cc2C1c1ccc(F)cc1 (stereo not drawn)
inhibition (at 20 µM): -1.6% (inactive)

CCCCn1c(=O)c(C=Nc2cccnc2Cl)c(O)n(CCCCl)c1=O
inhibition (at 20 µM): 37.8% (inactive)

NCCCC(=O)OC1N=C(c2ccccc2Cl)c2cc(Br)ccc2NC1=O (stereo not drawn)
inhibition (at 20 µM): -0.8% (inactive)

O=c1[nH]c(=S)n(-c2ccc(Br)cc2)c(O)c1C=Nc1ccc(N2CCOCC2)cc1
inhibition (at 20 µM): 24.5% (inactive)

CCC(C)c1ccc(N2C(=O)NC(=O)/C(=C/c3cccn3CCOc3ccc(C)cc3)C2=O)cc1 (stereo not drawn)
inhibition (at 20 µM): 65.8% (active) | inhibition [1]: 70.7%

Cc1cc(C=C(C#N)C#N)ccc1N1CCCC1
inhibition (at 20 µM): 40.1% (inactive)

Cc1cc(C)cc(N2C(=O)/C(=C\c3ccc(N4CCN(C)CC4)o3)C(=O)NC2=S)c1
inhibition (at 20 µM): 149% (inactive)

Cc1cccc(OCC(=O)N2CCN(Cc3ccc([N+](=O)[O-])cc3)CC2)c1
inhibition (at 20 µM): -1.3% (inactive)

c1ccc(-c2[nH]c[n+](CC3CO3)c2-c2ccccc2)cc1 (stereo not drawn)
inhibition (at 20 µM): 12.3% (inactive)

CCCC[N+]12CCC(CC1)C(=C(c1ccccc1)c1ccccc1)C2
inhibition (at 20 µM): 1.1% (inactive)

O=c1[nH]c(=O)n(-c2ccccc2)c(O)c1/C=C/C=Nc1ccccc1
inhibition (at 20 µM): 147% (inactive)

CCCOP(=O)(OCCC)C(NC(=O)c1cc(OC)c(OC)c(OC)c1)c1ccccc1 (stereo not drawn)
inhibition (at 20 µM): -1.1% (inactive)

CCCCn1c(O)c(C(=O)/C=C/c2c[nH]c3ccccc23)c(=O)[nH]c1=O
inhibition (at 20 µM): 97.6% (active)

C[C@]12CCC3C(CCC4=C/C(=N/OCC(=O)NC(CCC(=O)O)C(=O)O)CC[C@@]43C)C1CCC2O (stereo partly drawn)
inhibition (at 20 µM): 3.9% (inactive)

CCc1ccc(N2C(=O)NC(=O)/C(=C/c3cccn3CCOc3ccc(C)cc3)C2=O)cc1
inhibition (at 20 µM): 73.7% (inactive) | inhibition [1]: 6.1%

O=C1NC(=O)N(c2ccccc2)C(=O)/C1=C\c1ccccc1[N+](=O)[O-]
inhibition (at 20 µM): 3.7% (inactive)

O=c1[nH]c(O)c(N=Nc2ccc(SC(F)F)cc2)c(=O)[nH]1
inhibition (at 20 µM): 3.1% (inactive)

CN1C(=O)C(=Cc2ccc(N3CCOCC3)o2)C(=O)N(C)C1=S
inhibition (at 20 µM): 144% (inactive)

Cc1cccc(-n2c(O)c(C=Nc3ccc(Br)cn3)c(=O)[nH]c2=O)c1
inhibition (at 20 µM): 144% (inactive)

CCN1C(=O)C(=Cc2ccc(N3CCOCC3)o2)C(=O)N(CC)C1=S
inhibition (at 20 µM): 136% (inactive)

Cc1ccc(N2C(=O)NC(=O)C(CCc3ccccn3)(Cc3cccc(Cl)c3Cl)C2=O)cc1 (stereo not drawn)
inhibition (at 20 µM): 0.2% (inactive)

CCc1ccc(N2C(=O)NC(=O)/C(=C/c3cccn3CCOc3ccc(C(C)CC)cc3)C2=O)cc1 (stereo not drawn)
inhibition (at 20 µM): 53.2% (active)

Cc1cc(N2CCCC2)ccc1C=C(C#N)C#N
inhibition (at 20 µM): 80.3% (active)

CN1C(=O)C(=Cc2ccc(N3CCCCCC3)o2)C(=O)N(C)C1=S
inhibition (at 20 µM): 149% (inactive)

C=CCn1c(=O)c(C=Nc2cccnc2Cl)c(O)n(CCCC)c1=O
inhibition (at 20 µM): 119% (inactive) | inhibition [1]: 1.7%

CN1C(=O)C(=Cc2ccc(N3CCCCC3)o2)C(=O)N(C)C1=S
inhibition (at 20 µM): 103% (active) | inhibition [1]: 52.4%

O=C(/C=C/c1c[nH]c2ccccc12)c1c(O)n(CCc2ccccc2)c(=O)[nH]c1=O
inhibition (at 20 µM): 148% (inactive)

CC(=O)c1cccc(OCC(O)CN2CC=C(c3ccccc3)CC2)c1 (stereo not drawn)
inhibition (at 20 µM): -1% (inactive)

CCCCn1c(=O)c(C(=O)NCc2ccco2)c(O)c2ccccc21
inhibition (at 20 µM): 4.7% (inactive)

O=C(CCc1nnc2ccc(NCc3ccccc3Cl)nn12)N1CCC2(CC1)OCCO2
inhibition (at 20 µM): 1% (inactive)

COc1cccc(CNC(=O)CCC(=O)N2C[C@H]3C[C@H](C2)c2cccc(=O)n2C3)c1OC
inhibition (at 20 µM): 1.4% (inactive)

O=C(CNC(=O)c1ccc(Br)cc1)Nc1ccc(Br)cc1C(=O)c1ccccc1
inhibition (at 20 µM): 1.3% (inactive)

Cn1c(O)c(C=Nc2ccccc2)c(=O)n(C)c1=O
inhibition (at 20 µM): 1.3% (inactive)

Cc1ccc(-n2c(O)c(/C=N/c3ncc(Br)cc3Br)c(=O)[nH]c2=O)cc1
inhibition (at 20 µM): 64% (inactive) | inhibition [1]: 2.3%

Cc1cc(C)cc(-n2c(O)c(C=Nc3ccc(N4CCOCC4)cc3)c(=O)[nH]c2=S)c1
inhibition (at 20 µM): 23.1% (inactive)

COc1cc(OC)c(C=O)c(OC(=O)N(C)C)c1
inhibition (at 20 µM): 0.7% (inactive)

O=C1NC(=O)N(Cc2ccco2)C(=O)/C1=C\c1cccn1CCOc1ccc(Cl)cc1
inhibition (at 20 µM): 93.3% (inactive) | inhibition [1]: 0.8%

O=c1[nH]c(=S)n(-c2ccc(Cl)cc2)c(O)c1C=Nc1ccc(N2CCOCC2)cc1
inhibition (at 20 µM): 102% (active) | inhibition [1]: 80.1%

N#CC(C#N)=Cc1ccc(N2CCCC2)cc1
inhibition (at 20 µM): 11.8% (inactive)

CN1CCN(c2ccc(/C=C3\C(=O)NC(=S)N(c4cccc(Br)c4)C3=O)o2)CC1
inhibition (at 20 µM): 53.7% (active)

CCc1ccc(N2C(=O)NC(=O)/C(=C\c3cccn3CCOc3ccc(C(C)C)cc3)C2=O)cc1
inhibition (at 20 µM): 59.3% (inactive) | inhibition [1]: 1.8%

Cc1ccc(-n2c(O)c(/C=C/C=Nc3ccccc3)c(=O)[nH]c2=O)cc1
inhibition (at 20 µM): 74.3% (active)

CCOC(=O)c1c(C)n(C(C)C)c2ccc(OC)cc12
inhibition (at 20 µM): -1.3% (inactive)

Cn1c(O)c(/C=C/C=Nc2ccccc2)c(=O)n(C)c1=S
inhibition (at 20 µM): 91.4% (active) | inhibition [1]: 60.5%

O=c1c2ccccc2[nH]c(=S)n1-c1ccc(Br)cc1
inhibition (at 20 µM): -0.2% (inactive)

CN1C(=O)C(=Cc2ccc(N3CCOCC3)o2)C(=O)N(C)C1=O
inhibition (at 20 µM): 69.4% (active) | inhibition [1]: 81.3%

CNc1ccc2nc3ccccc3[n+](C)c2c1
inhibition (at 20 µM): 20.9% (inactive)

CCOC(=O)N(CC)c1ccc(C(O)(C(=O)OC)C(F)(F)F)cc1 (stereo not drawn)
inhibition (at 20 µM): 1.2% (inactive)

CN(C)C(=O)Oc1ccc(Cl)c2cccnc12
inhibition (at 20 µM): 3.9% (inactive)

CCCCn1c(O)c(C(C)=NCCc2c[nH]c3ccccc23)c(=O)[nH]c1=O
inhibition (at 20 µM): 0.5% (inactive)

Cc1ccc(-n2c(O)c(C=Nc3ccc(Br)cn3)c(=O)[nH]c2=O)cc1
inhibition (at 20 µM): 124% (active)

COc1cc(C(=S)N2CCOCC2)cc(OC)c1OC(=O)Cc1ccccc1
inhibition (at 20 µM): -1.3% (inactive)

Cn1c(O)c(/C=C/C=Nc2ccccc2)c(=O)n(C)c1=O
inhibition (at 20 µM): 52.8% (inactive) | inhibition [1]: 27.8%
